# Measurements taken from PMC5540273 (PLoS ONE, 2017).
# What was measured:
# Conditions in all cases: concentration: 1 μM,replicates: in singlicate; n = 1
# FYN = test system: FYN
# GAK = test system: GAK
# GCN2(Kin.Dom.2,S808G) = test system: T1, GCN2(Kin.Dom.2,S808G)
# T1 construct: gene EIF2AK4
# GRK1 = test system: GRK1
# GRK2 = test system: T2, GRK2
# T2 construct: gene ADRBK1
# GRK3 = test system: T3, GRK3
# T3 construct: gene ADRBK2
# GRK4 = test system: GRK4
# GRK7 = test system: GRK7
# GSK3A = test system: GSK3A
# GSK3B = test system: GSK3B
# HASPIN = test system: T4, HASPIN
# T4 construct: gene GSG2
# HCK = test system: HCK
# HIPK1 = test system: HIPK1
# HIPK2 = test system: HIPK2
# HIPK3 = test system: HIPK3
# HIPK4 = test system: HIPK4
# HPK1 = test system: HPK1
# HUNK = test system: HUNK
# ICK = test system: ICK
# IGF1R = test system: IGF1R
# 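Also: KINOMEscan kinase panel screen.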
Compound,%Inh (FYN),%Inh (GAK),"%Inh (GCN2(Kin.Dom.2,S808G))",%Inh (GRK1),%Inh (GRK2),%Inh (GRK3),%Inh (GRK4),%Inh (GRK7),%Inh (GSK3A),%Inh (GSK3B),%Inh (HASPIN),%Inh (HCK),%Inh (HIPK1),%Inh (HIPK2),%Inh (HIPK3),%Inh (HIPK4),%Inh (HPK1),%Inh (HUNK),%Inh (ICK),%Inh (IGF1R)
Cl.Nc1n[nH]c2cc(-c3ccccn3)ccc12 [GSK2189892],0%,0%,0%,0%,0%,0%,0%,0%,4%,0%,38%,0%,2%,0%,5%,0%,38%,0%,0%,5%
Cn1cc(-c2cccc3c(N)c(C(N)=O)nnc23)cn1,1%,36%,16%,23%,7%,0%,40%,36%,7%,20%,96.5%,13%,68%,62%,67%,18%,0%,0%,24%,0%
CN1CCN(CCNc2nc3cc(Oc4ccc(NC(=O)Nc5cc(C(F)(F)F)ccc5F)cc4)ccc3[nH]2)CC1.Cl.Cl [GW768504],0%,0%,24%,0%,0%,0%,17%,0%,20%,0%,0%,11%,19%,0%,0%,66%,3%,41%,0%,0%
C[C@@H](Oc1cc(-n2cnc3cc(-c4ccncc4)ccc32)sc1C(N)=O)c1ccccc1Cl [GSK479719],29%,59%,69%,100%,0%,62%,62%,0%,13%,24%,75%,9%,0%,0%,15%,24%,72%,0%,4%,14%
COc1cc2ncn(-c3cc(OCC4CCCCC4)c(C(N)=O)s3)c2cc1OC [GSK204559],29%,79%,6%,23%,7%,40%,27%,98%,0%,0%,0%,0%,9%,0%,0%,68%,39%,0%,0%,5%
C[C@@H]1CNc2c(sc3ccc4nc(-c5ccncc5)ccc4c23)C(=O)N1,0%,13%,0%,34%,18%,0%,2%,29%,0%,3%,70%,21%,37%,3%,4%,0%,0%,7%,0%,0%
CC(=O)c1c(-c2ccncc2)[nH]c(-c2ccncc2)c1C [GW493036],37%,27%,0%,0%,0%,66%,0%,0%,81%,58%,85%,0%,53%,0%,65%,86%,11%,26%,18%,0%
O=C1NCCc2[nH]c(-c3ccncc3)cc21,0%,5%,0%,14%,25%,36%,3%,27%,88%,54%,100%,20%,91.5%,97.2%,95.5%,,7%,0%,29%,0%
Cc1cccc2c(-c3ccncc3)c(-c3ccc(F)cc3)nn12.Cl [GW461487],4%,67%,1%,0%,0%,21%,100%,0%,12%,10%,2%,0%,0%,0%,19%,0%,28%,5%,0%,0%
COc1cc2c(Nc3ccc(NC(=O)c4ccccc4)cc3)ncnc2cc1OCCCN1CCOCC1 [GSK301329],49%,0%,4%,10%,0%,0%,12%,0%,0%,11%,0%,0%,15%,0%,3%,79%,15%,0%,2%,15%
CCn1c(-c2nonc2N)nc2cncc(Br)c21 [SB-738004],0%,17%,0%,32%,12%,69%,0%,16%,29%,40%,99.4%,3%,47%,74%,74%,0%,42%,27%,7%,0%
CCNCC(Cc1ccccc1)NC(=O)c1cc(Br)c(-c2ccnc3[nH]ccc23)s1.Cl.Cl (stereo not drawn) [GSK1383280],0%,51%,43%,89%,61%,83%,0%,91.9%,0%,14%,88%,0%,46%,18%,48%,92.5%,51%,0%,18%,23%
Cn1ccc2ncnc(Oc3ccc(NC(=O)Nc4cc(C(C)(C)C)on4)c(Cl)c3)c21,35%,13%,0%,16%,62%,1%,0%,8%,0%,0%,5%,66%,36%,34%,0%,28%,30%,2%,15%,15%
CC(C)c1nc(-c2cccc(NS(=O)(=O)c3ccccc3)c2)c(-c2ccnc(Nc3ccc4c(c3)CN(C)CC4)n2)s1 [GSK1649598],98.7%,87%,100%,0%,0%,0%,0%,0%,61%,24%,0%,99.7%,75%,58%,69%,93.6%,88%,3%,36%,0%
Cl.Cl.NC[C@H](CC1CCCCC1)NC(=O)c1ccc(-c2ccnc3[nH]ccc23)s1 [GSK1581428],17%,87%,0%,93.6%,55%,77%,91.9%,96.2%,0%,9%,88%,0%,98.7%,96.1%,98.9%,94.2%,78%,0%,11%,0%
c1ccc(Oc2ccc(Nc3ccnc4ccc(-c5ccccn5)cc34)cc2)cc1 [GW407034],62%,17%,1%,0%,0%,46%,16%,0%,7%,9%,0%,71%,0%,0%,0%,0%,25%,0%,16%,5%
CS(=O)(=O)Nc1ccc(-c2ccnc3[nH]ccc23)cc1 [GSK993273],0%,26%,0%,18%,0%,22%,71%,76%,0%,17%,78%,0%,56%,8%,73%,34%,38%,0%,6%,2%
